Measurements reported in the supplement of paper PMC12669032.
Values without a mark were called inactive.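 The calls were made as follows: active = AUC reduced over 20% with Padj below 0.05 in at least 2 of 3 replicates; inactive = otherwise.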

Columns and labels:
Roseburia intestinalis = assay: growth AUC relative to DMSO control (median of replicates) (fraction); higher = more growth (less inhibition), active = hit call of the paper; details: 20 µM; 24 h
Method in brief: (§1)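 Each value is the median of three biological replicates, grown on separate days, of a gut bacterial monoculture incubated anaerobically at 37 °C in mGAM with 20 µM compound (1% DMSO). Cultures started at OD600 0.05 and were read at OD600 hourly for 24 h, with the minimum OD set to 0. Area under the growth curve was normalised to the plate median of solvent-only wells, or to row and column medians on the industrial chemical plate.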

Streptococcus salivarius = assay: as above; details: 20 µM; 24 h
Method in brief: as §1

Compound	growth AUC (Roseburia intestinalis)	growth AUC (Streptococcus salivarius)
O=[N+]([O-])c1cc(C(F)(F)F)c(Cl)c([N+](=O)[O-])c1Nc1ncc(C(F)(F)F)cc1Cl	0.989	0.822
CCc1cc(C)cc(CC)c1-c1c(OC(=O)C(C)(C)C)n2n(c1=O)CCOCC2	0.981	1.02
CCOP(=S)(OCC)Oc1ccc(=O)n(-c2ccccc2)n1	0.988	0.983
C=CCOC(=O)C(C)(C)OC(=O)c1cc(-n2c(=O)cc(C(F)(F)F)n(C)c2=O)ccc1Cl	0.994	0.98
CCOP(=S)(OCC)SCS(=O)C(C)(C)C (configuration not stated)	1.04	1.04
CCOc1cc(Oc2ccc(C(F)(F)F)cc2Cl)ccc1[N+](=O)[O-]	0.884	0.976
COCC(=O)N(c1c(C)cccc1C)C(C)C(=O)OC (configuration not stated)	1.01	0.986
S=C1NCCN1	1.01	0.992
CCOP(=S)(Oc1ccc([N+](=O)[O-])cc1)c1ccccc1 (configuration not stated)	1.04	1.04
CC(Cc1ccc(C(C)(C)C)cc1)CN1CCCCC1 (configuration not stated)	0.976	1
COC(=O)C(C)N(C(=O)Cc1ccccc1)c1c(C)cccc1C (configuration not stated)	0.975	0.96
C=CCOC(Cn1ccnc1)c1ccc(Cl)cc1Cl.O=S(=O)(O)O (configuration not stated)	0.261 (active)	0.953
CCOc1cc(C(C)(C)C)ccc1C1COC(c2c(F)cccc2F)=N1 (configuration not stated)	0.948	1.02
CCOC(=O)C(C)OC(=O)c1cc(Oc2ccc(C(F)(F)F)cc2Cl)ccc1[N+](=O)[O-] (configuration not stated)	0.78 (active)	0.903
O=C(O)c1ccc(=O)[nH]c1	1.01	0.981
Cn1cc(-c2ccccc2)c(=O)c(-c2cccc(C(F)(F)F)c2)c1	1.04	0.986
O=C(Nc1ccccc1)c1ccccc1I	1	1.03
CCc1nn(C)c(C(=O)NCc2ccc(C(C)(C)C)cc2)c1Cl	0.96	0.906
CCOC(=O)/C=C(C)/C=C/C[C@@H](C)CCCC(C)C	1.09	0.972
c1ccc2c(c1)ccc1c3ccccc3sc21	0.964	1.05
COP(=S)(Oc1cc(Cl)c(Br)cc1Cl)c1ccccc1 (configuration not stated)	1.04	1.05
CCNc1nc(Cl)nc(NC(C)(C)C#N)n1	1.03	0.976
CCCOCC(=Nc1ccc(Cl)cc1C(F)(F)F)n1ccnc1	0.805	0.982
O=S(=O)(c1ccc(Cl)cc1)c1cc(Cl)c(Cl)cc1Cl	0.989	0.999
CCNP(=S)(OC)O/C(C)=C/C(=O)OC(C)C (configuration not stated)	1.05	0.99
C[C@H]1[C@H](c2ccc(Cl)cc2)SC(=O)N1C(=O)NC1CCCCC1	0.922	0.985
